A short description of this assay: NALP1 inflammasome inhibitors in reconstituted yeast, colorimetric, S. cerevisiae, triplicate retest (AID 2071). The following applies: S. cerevisiae NALP1/ASC/caspase-1 growth, X-gal OD620, 72 h, stronger effect = higher value.

The record followed here is PubChem BioAssay AID2071 (Sanford-Burnham Center for Chemical Genomics, 2009).

Screen size: about 280,000 compounds; about 1,700 (0.61%) were called active. The sample holds actives, similar compounds and a random draw of the others, so the mix is not that of the screen. Cut-off read from the data, not from the text of the source: active = inhibition mostly above about 24% (no sharp cut-off); inactive = mostly below about 32%.

What is called inhibition is the drop in the measured response relative to a control, in per cent.

`COC(=O)c1ccc2c(C(C)(C)O)c(C(C)(C)O)[nH]c2c1`: the inhibition (at 10 µM unless noted) is 2.7% (inactive).
Same read-out and setting: the same measure for `O=C(Nc1cccc(Cl)c1Cl)c1ccccc1NC(=O)C1CC=CCC1C(=O)O` (stereo not given): 11% (inactive); for `CCCN1C2CCCC1CC(NC(=O)NC13CC4CC(CC(C4)C1)C3)C2` (stereo not given): 13.5% (inactive).
Same read-out and setting: the same measure for `COc1cccc(C(C(=O)NC2CCCC2)N(C(=O)c2ccco2)c2cccc(C(C)=O)c2)c1OC` (stereo not given): 24.9% (inactive); for `CCCn1c(CCNc2nc(-c3ccc(OC)cc3)cs2)nc2ccccc21`: -2.4% (inactive); for `O=C(CSc1ncnc2c1oc1ccccc12)NC1CCCC1`: 15.8% (inactive).
As for `O=C(CSc1ncnc2c1nnn2Cc1ccc(F)cc1)NC1CCCC1`, the inhibition (at 10 µM unless noted) was 23.4% (active).
The same measure, in the same setting: the same measure for `O=C(Cc1ccc(F)cc1)NC1CCCC1`: 9.3% (inactive).
In the case of `COc1ccc(-c2cc(C(=O)N(C)Cc3ccc(OC)c(OC)c3OC)c3ccccc3n2)cc1OC`, the inhibition (at 10 µM unless noted) is 19% (inactive).
The same measure, in the same setting: the same measure for `Cc1nnc(NC2=NCCCCC2)o1`: 37.9% (active).
For `Cn1cccc1C(=O)N1CCc2ccccc2C1`, the inhibition (at 10 µM unless noted) was 19.1% (inactive).
For `CCC(C)c1ccc(NC(=S)N2CCCC2)cc1` (stereo not given), where the note is “at 10 µM unless noted”, the inhibition is -2.6% (inactive).
Same read-out and setting: as for `COc1ccc(C(=O)/C=C/c2ccc(-c3ccccc3)cc2)cc1CSCC(=O)O`, the figure is 3% (inactive); as for `COC(=O)c1ccc(COc2ccc(/C=C/C(=O)c3ccc(OC)c(CSCC(=O)O)c3)cc2OC)cc1`, 34.2% (active).
The same measure, in the same setting: as for `COc1cc(/C=N/O)ccc1OCc1ccc([N+](=O)[O-])cc1`, the figure is 12.2% (inactive).
Take `CC(=O)Nc1ccc(N2C(=O)CC(Sc3nccc(C)n3)C2=O)cc1` (stereo not given): the inhibition (at 10 µM unless noted) is -0.3% (inactive).
The same measure, in the same setting: the same measure for `Cn1c(NC(=O)c2ccccc2)nc2ccccc21`: 7.4% (inactive).
For the compound `CCc1ccc(S(=O)(=O)N/N=C\c2ccc([N+](=O)[O-])o2)cc1`, the inhibition (at 10 µM unless noted) was 9.4% (inactive).
As to `Cc1ccc(C(C[N+](=O)[O-])c2c(C)cc3ccccn23)cc1` (stereo not given), the inhibition (at 10 µM unless noted) was 98.9% (active).
The same measure, in the same setting: the same measure for `Cc1cc2ccccn2c1C(=O)c1cccc(F)c1`: 17.6% (inactive); for `CCC1=Nc2cc(C(=O)NCCCN3CCOCC3)ccc2Sc2ccc(Br)cc21`: 7.2% (inactive); for `CCc1ccc(CN(C)C(=O)C2CCC(=O)N(Cc3cccc(OC)c3)C2)nc1` (stereo not given): 9.6% (inactive).
`Cc1oc2cc3oc(=O)ccc3cc2c1C`: the inhibition (at 10 µM unless noted) is 8.6% (inactive).
With `CN(C)CCCN(C(=O)COc1ccccc1)c1nc2c(Cl)cccc2s1`, the inhibition (at 10 µM unless noted) is 3.9% (inactive).
`COc1cccc2sc(N(CCCN(C)C)C(=O)CCS(=O)(=O)c3ccccc3)nc12`: the inhibition (at 10 µM unless noted) is 14.3% (inactive).
Take `Cc1cccc2sc(N(CCCN(C)C)C(=O)CCS(=O)(=O)c3ccccc3)nc12`: the inhibition runs as follows: (at 10 µM) 78.1% (active); (triplicate retest, at 20 µM) 99.3%.
Regarding `CC(C)CCNC(=O)c1ccc2c(Cl)c3c(nc2c1)CCC3`, under “at 10 µM unless noted”, the inhibition was 16.8% (inactive).
The same measure, in the same setting: as for `Cc1ccc(N(Cc2cc(=O)[nH]c3ccccc23)C(=O)CCl)cc1`, the figure is 17.4% (inactive).
The same measure, in the same setting: as for `Cc1ccc(NC(=O)C/C(N)=N/O)cc1Cl`, the figure is -8.9% (inactive).
Consider `O=C(CC(O)(C(F)(F)F)C(F)(F)F)Nc1ccc(Cl)c(Cl)c1`, for which the inhibition runs as follows: (at 10 µM) 78.5% (active); (triplicate retest, at 20 µM) 110%.
Turning to `O=C(CC(=O)Nc1ccc(Cl)c(Cl)c1)N/N=C/c1ccc(O)cc1`, where the note is “at 10 µM unless noted”, the inhibition is 21.7% (inactive).
For the compound `COc1ccc(C(=O)C2CCCN(C(=O)c3cc(C)on3)C2)cc1F` (stereo not given), where the note is “at 10 µM unless noted”, the inhibition is 4% (inactive).
On the same count and under the same terms, the same measure for `Cc1ccc(/C=N/NC(=O)c2cc3ccccc3cc2O)o1`: -11.5% (inactive); for `CC(=O)N(C)c1ccc(NC(=O)Nc2cccc3ccccc23)cc1`: 15.8% (inactive).
Same read-out and setting: as for `CCOc1cc(/C=C/c2nc3ccccc3c(=O)[nH]2)cc(Br)c1OC`, the figure is 8.1% (inactive); as for `COc1ccc2oc(=O)c(C(=O)N3CCN(c4ccccc4F)CC3)cc2c1`, 0.6% (inactive).
The same measure, in the same setting: the same measure for `O=C(c1ccc(CN2CCOCC2)cc1)N1CCN(c2ccccc2F)CC1`: 6.8% (inactive); for `O=C(c1cccc2ccccc12)N1CCN(c2ccccc2F)CC1`: 41.1% (active).
Regarding `COc1ccccc1CNC(=O)[C@@H]1CCCN1C(=O)[C@@H]1Cc2ccccc2CN1C(=O)OC(C)(C)C`, the inhibition (at 10 µM unless noted) is -18.4% (inactive).
`COc1ccc(NC(=S)SC)cc1OC`: the inhibition is, setting by setting: (at 10 µM) 73.8% (active); (triplicate retest, at 20 µM) 94.6%.
As for `COc1ccc(NS(=O)(=O)c2ccc(NC(C)=O)cc2)cc1OC`, the inhibition (at 10 µM unless noted) was 26.3% (inactive).
On the same count and under the same terms, as for `COc1ccc(NC(=O)CNC(=O)Cc2ccccc2)cc1OC`, the figure is -89.6% (inactive).
On to `Cc1cc(NC(=O)CCN2CCN(Cc3ccccc3)CC2)ccc1Br`, for which the inhibition (at 10 µM unless noted) was 16.7% (inactive).
On the same count and under the same terms, the same measure for `CN(CCO)c1ccc(/C=N/Nc2nncc3ccccc23)cc1`: 3.8% (inactive); for `O=C(O)C(NS(=O)(=O)c1cccc2nsnc12)c1ccccc1` (stereo not given): 15.5% (inactive); for `O=C(C(NS(=O)(=O)c1cccc2nsnc12)c1ccccc1)N1CCN(c2ccccn2)CC1` (stereo not given): 8.1% (inactive).
Take `O=C(C(NS(=O)(=O)c1cccc2nsnc12)c1ccccc1)N1CCN(c2ccccc2)CC1` (stereo not given): the inhibition (at 10 µM unless noted) was 34.4% (active).
For `CCOc1ccc(CN2CCN(CCCc3ccccc3)C(CCO)C2)cc1` (stereo not given), the inhibition (at 10 µM unless noted) was 28.9% (inactive).
Consider `CCn1ccnc1CN(C)C(=O)c1cc(COc2ccc(Cl)cc2OC)on1`, for which the inhibition (at 10 µM unless noted) was -9.7% (inactive).
The same measure, in the same setting: as for `CC(C)(C)c1ccc(/C=C/C(=O)NCCCn2ccnc2)cc1`, the figure is 1.5% (inactive); as for `CCOc1ccccc1-c1cc(C(=O)N2CCOCC2)c2ccccc2n1`, 0.7% (inactive); as for `COc1ccc(F)c(-c2nc(CN3CCC(c4ccccc4)CC3)c(C)o2)c1`, 13.2% (inactive).
Regarding `CCOc1ccccc1-c1nc(CN2CCC(C(=O)N3CCOCC3)CC2)c(C)o1`, the inhibition (at 10 µM unless noted) was 29% (active).
Same read-out and setting: the same measure for `CCOc1ccc(CN2CCNC(=O)C2CC(=O)NCCCC2CCCC2)cc1` (stereo not given): 1% (inactive); for `C/C(=N\NC(=O)c1cc(-c2ccc(O)cc2)nc2ccccc12)c1cccnc1`: -2.6% (inactive).
Consider `CCOC(=O)CSc1nc2ccc(C)cc2n2cnnc12`, for which the inhibition (at 10 µM unless noted) was 10.4% (inactive).
On the same count and under the same terms, as for `COc1ccc(-n2c(SCC(=O)Nc3sc4c(c3C#N)CCCC4)nnc2-c2ccc(O)cc2)cc1`, the figure is 40.9% (active); as for `N#Cc1c(NC(=O)CSc2nc3ccccc3c(=O)n2Cc2ccco2)sc2c1CCCC2`, 20.7% (inactive); as for `CCCc1cc(=O)[nH]c(SCC(=O)Nc2sc3c(c2C#N)CCCC3)n1`, 9.4% (inactive).
On the same count and under the same terms, the same measure for `COc1ccc(C(=O)NCC(=O)N/N=C/c2cccnc2)cc1`: -23.5% (inactive); for `CC(C)[C@@H]1COC(c2cccc(C3=N[C@H](C(C)C)CO3)c2)=N1`: 10.4% (inactive); for `COc1ccc(C(=O)CSc2nc(C)cc(C)n2)cc1[N+](=O)[O-]`: -10% (inactive).
The same measure, in the same setting: as for `COc1ccc(OCc2cn3c(C)cc(C)nc3n2)cc1`, the figure is 22.5% (inactive); as for `COc1ccc(C(C[N+](=O)[O-])n2nc(C)cc2C)cc1` (stereo not given), 103% (active).
Regarding `CN(Cc1cnccn1)C(=O)c1cc(COc2cccc(C(F)(F)F)c2)on1`, the inhibition (at 10 µM unless noted) was -7.1% (inactive).
Same read-out and setting: as for `S=C(Nc1cccc(Cl)c1)Nc1ccc2c(c1)OCCO2`, the figure is 2% (inactive); as for `Cc1cccc(C)c1NC(=O)c1ccc(CN2CCc3ccccc3C2)cc1`, 29.1% (active); as for `CN(c1cccc(NC(=O)c2ccc(CN3CCc4ccccc4C3)cc2)c1)S(C)(=O)=O`, -14.2% (inactive).
The same measure, in the same setting: the same measure for `Cc1ccc(NC(=O)CN2CCc3ccccc3C2)cc1`: -0.6% (inactive); for `CCOC(=O)c1ccc(NC(=O)c2cccnc2)cc1`: 16.3% (inactive).
The same measure, in the same setting: as for `S=C(Nc1ccc(Cl)cc1Cl)N1CCCC1`, the figure is 11% (inactive); as for `CCC(=O)N1CCc2cc(S(=O)(=O)CCC(=O)N3CCN(c4ccccc4F)CC3)ccc21`, 32% (inactive).
For the compound `O=C(CCS(=O)(=O)c1cccc2nsnc12)N1CCN(c2ccccc2F)CC1`, the inhibition (at 10 µM unless noted) was 42.9% (active).
Same read-out and setting: as for `O=C(CCCNS(=O)(=O)c1cccc2nsnc12)NCCN1CCN(c2ccccc2F)CC1`, the figure is 8.8% (inactive).
`CN(C(=O)c1cc2c(=O)n3ccccc3nc2s1)C1CCCCC1`: the inhibition (at 10 µM unless noted) was 4.6% (inactive).
On the same count and under the same terms, as for `CC(=O)NCCNC(=O)c1cc(-c2cccc3ccccc23)nc2ccccc12`, the figure is 0.4% (inactive); as for `C=CCOc1cccc(C2C(C(=O)c3ccc(C)o3)=C(O)C(=O)N2CCCn2ccnc2)c1` (stereo not given), 13.4% (inactive).
On the same count and under the same terms, as for `O=C(CNC(=O)c1ccc(F)cc1)c1ccccc1`, the figure is 3.2% (inactive).
As for `O=C(C1CCC(=O)N(C2CC2)C1)N1CCN(c2ccc(Cl)cc2)CC1` (stereo not given), the inhibition (at 10 µM unless noted) is 26.5% (active).
Same read-out and setting: as for `O=C(NCc1cccc(Cl)c1)C1CCC(=O)N(C2CC2)C1` (stereo not given), the figure is 15.1% (inactive); as for `O=C(C1CC(=O)N(C2CCCCC2)C1)N1CCN(c2ccccc2)CC1` (stereo not given), 4.2% (inactive); as for `O=C(NCc1ccccc1)C(=O)NCC1OCCN1S(=O)(=O)c1ccc(Br)cc1` (stereo not given), 8% (inactive).
The same measure, in the same setting: the same measure for `Nc1nc(Nc2ccccc2)nc(NCCO)c1[N+](=O)[O-]`: 2.9% (inactive); for `CN(C)c1nc(Nc2ccc(Cl)c(Cl)c2)nc(N(C)C)n1`: 14.2% (inactive).
On the same count and under the same terms, as for `OCCNc1nc(Nc2ccc(Cl)c(Cl)c2)nc2ccccc12`, the figure is 31.9% (active).
As to `O=S(=O)(NC1CC2CCC1C2)c1ccc(Cl)cc1` (stereo not given), under “at 10 µM unless noted”, the inhibition is -6% (inactive).
Still for that read-out and setting: as for `Cc1ccc2c(C)c(C(=O)N3CCN(c4ccncc4)CC3)oc2c1C`, the figure is 12.6% (inactive); as for `COc1cc(CN2CCCC(C(=O)c3ccc(SC)cc3)C2)cc(Cl)c1O` (stereo not given), 19.3% (inactive); as for `COc1ccc(S(=O)(=O)N2CCN(C)CC2)c(C)c1`, 26.4% (inactive).
On the same count and under the same terms, the same measure for `COc1ccc(C)cc1Nc1n[n+](-c2ccccc2)c(-c2cccc(Cl)c2Cl)s1`: 19.6% (inactive); for `CCOC(=O)/C(C#N)=C/c1ccc(N2CCCCC2)cc1`: 6.6% (inactive).
Regarding `O=C1C=CC(=O)N1c1ccc(N2CCCCC2)cc1`, the inhibition (at 10 µM) was 45.6% (active) and the inhibition (triplicate retest, at 20 µM) worked out at 114%.
As for `Cc1ccccc1C(=O)Nc1ccc(N2CCCCCC2)cc1`, the inhibition (at 10 µM unless noted) is 1.4% (inactive).
Same read-out and setting: the same measure for `CCOc1c2ccc(C(=O)NCc3ccc(OC(F)(F)F)cc3)cc2nn1C`: 14.9% (inactive); for `CCCn1nc2cc(C(=O)NCc3ccccc3)ccc2c1OCC`: 34.5% (active); for `CCOc1c2ccc(C(=O)NCc3ccc4c(c3)OCO4)cc2nn1C`: 30.5% (inactive).
